Laboratory results from PubChem BioAssay AID777 (Sanford-Burnham Center for Chemical Genomics, 2007).
The campaign covered roughly 96,000 compounds. About 19,000 (20%) were called active.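 How the source made its calls: active means blocking of liver enzyme CYP2C9 beyond about 50% at 5 µM (limit read from the data); inactive means the rest.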 The list is a sample of the results.

Each compound was assayed against Cytochrome P450 2C9 (Homo sapiens) (UniProt P11712) (assay: blockers of cytochrome P450 2C9 activity – biochemical, luminescence, ADME assay, primary screen (AID 777)). Details: CYP2C9 Supersomes, luciferin-H conversion, at 5 µM, hits give high values.
Chain of Cytochrome P450 2C9 (Homo sapiens) (P11712 whole entry, looked up): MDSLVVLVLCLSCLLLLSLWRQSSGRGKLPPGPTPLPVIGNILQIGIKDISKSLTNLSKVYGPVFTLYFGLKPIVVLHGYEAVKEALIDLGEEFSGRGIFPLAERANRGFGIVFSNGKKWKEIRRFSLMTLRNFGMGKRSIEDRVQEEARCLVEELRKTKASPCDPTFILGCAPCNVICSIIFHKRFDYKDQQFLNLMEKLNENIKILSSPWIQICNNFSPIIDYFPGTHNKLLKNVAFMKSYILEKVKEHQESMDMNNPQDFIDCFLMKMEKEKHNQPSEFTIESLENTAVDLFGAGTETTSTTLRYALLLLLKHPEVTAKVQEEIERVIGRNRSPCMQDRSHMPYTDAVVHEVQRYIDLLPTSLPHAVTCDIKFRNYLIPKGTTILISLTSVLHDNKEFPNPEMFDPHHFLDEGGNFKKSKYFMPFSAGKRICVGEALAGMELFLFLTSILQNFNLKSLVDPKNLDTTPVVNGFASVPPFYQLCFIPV

inhibition, active:
Cc1cccc(N2CCN(C(=O)c3cnn4c(C(F)F)cc(-c5ccccc5)nc34)CC2)c1C 93.5%
O=C1c2ccccc2NC(c2ccc(-c3cccc(Cl)c3)o2)N1O (centres undefined) 52.4%
CC(C)c1nnc(NC(=O)C2CCCN2S(=O)(=O)c2ccc(Cl)cc2)s1 (centres undefined) 86.2%
COC(=O)C1=C(Nc2ccc(OC)cc2)C=C(C)C(C(=O)OC)C1c1ccc(C)cc1 (centres undefined) 51.9%
Cc1nnc(NC(=O)Cn2c(=O)sc3ccccc32)s1 67.6%
COc1ccc(/C(O)=C2/C(=O)C(=O)N(c3nc(C)c(C)s3)C2c2ccco2)cc1 (centres undefined) 70.5%
O=C(COc1ccccc1)Nc1nonc1NC(=O)COc1ccccc1 52%
Nc1ccccc1SCc1cc([N+](=O)[O-])cc2c1OCOC2 53.9%
CCCCn1c(SCC(=O)NCC2CCCO2)nc2ccc(N3CCOCC3)cc2c1=O (centres undefined) 74.1%
CC(Oc1ccc2ccccc2c1)C(=O)NNC(=S)NC(=O)c1ccco1 (centres undefined) 85.3%
O=c1cc(Cn2nnc(-c3ccc(Cl)cc3)n2)nc2sccn12 63.5%
COc1cc(C(=O)N2CCN(C/C=C/c3ccccc3)CC2)cc(OC)c1C 67.7%
C=CCn1c(Cn2nnc3ccccc32)nnc1SCC(=O)N/N=C/c1cc(Br)cc(OC)c1O 54%
Cc1ccc2c(c1)c1ncn(CCC3=CCCCC3)c(=O)c1n2C 87.4%
O=C(Nc1ccccc1N1CCN(c2ccccc2)CC1)c1cccc(F)c1 81.1%
O=C(NCc1ccccc1)C1CCCN(S(=O)(=O)c2cccs2)C1 (centres undefined) 81.9%
COCCN1C(=O)c2oc3c(C)cc(C)cc3c(=O)c2C1c1cccc(O)c1 (centres undefined) 98.6%
c1ccc2c(C[n+]3csc4ccccc43)cccc2c1 76.7%
CCCc1nc(SCC(=O)Nc2ccccc2OC)c2c(=O)n(C)c(=O)n(C)c2n1 70.3%
COc1ccc(C(=O)Nc2ccccc2C(=O)N/N=C/c2ccc(O)c(OC)c2)cc1 73.4%
Cc1ccc(NC(=O)C(C)c2cccc(C(=O)c3ccccc3)c2)cc1 (centres undefined) 57.9%

inhibition, inactive:
CCc1ccc2nc3sc(C(=O)Nc4nnc(CC)s4)c(N)c3cc2c1 31.5%
O=C(NCCCN1CCOCC1)c1cnn2c(-c3ccccc3)cc(-c3ccccc3)nc12 7.3%
O=C(O)c1cnn2c(C(F)(F)F)cc(-c3ccccc3)nc12 18.5%
CC1CC(C)CN(C(=O)CSc2nnc(CSc3ncccn3)n2C)C1 (centres undefined) -5.7%
CCOc1cc(-c2nc3cc(C)ccn3c2NCC2CCCO2)ccc1O (centres undefined) 8.6%
COc1ccc(-n2ncc3c(N4CCCc5ccccc54)ncnc32)cc1 1.2%
Cc1cccc(N2CCN(C(c3ccccc3)c3nnnn3CC3CCCO3)CC2)c1C (centres undefined) 37.3%
Cc1nonc1OCCn1nnnc1N 6.3%
Cc1ccc(C(=O)NC2CC(C)(C)NC(C)(C)C2)c(C)c1 -6.6%
CCOC(=O)c1[nH]c(C)c(C(=O)OCC(=O)N2c3ccccc3CC2C)c1C (centres undefined) 10.7%
CCc1c(O)nc(SCC(=O)N2CCCCC2)n(-c2ccccc2C)c1=O 4.6%
Cc1ccc(NC2=NC(c3ccccc3)n3c(nc(C)cc3=O)N2)cc1 (centres undefined) 35.5%
COCCOC(=O)c1sc(=S)n(CCOC)c1N 1%
CCn1c(Cc2ccccc2)nnc1SCC(=O)Nc1ccccc1 4%
O=C1C2C3C=CC(C4CC34)C2C(=O)N1/N=C/c1ccc(-c2ccccc2[N+](=O)[O-])o1 (centres undefined) 36.8%
O=C(NCc1ccco1)c1ccc(CS(=O)(=O)Cc2ccc(F)cc2)o1 40.7%
CC(=O)Nc1ccc(N2C(=O)CCC2=O)cc1C 16.4%
C=CCn1c(COc2cccc3cccnc23)nnc1SCC(=O)OC -306%
CCCC(NC(=O)c1ccccc1)c1nc2ccccc2n1Cc1ccc(C(=O)OC)o1 (centres undefined) 14.1%
Cc1noc(COc2ccccc2OCC(O)CNC(C)(C)C)n1 (centres undefined) 26.1%
Cc1nnc(C)n1/N=C/c1ccc(C(C)C)cc1 8.3%
O=S(=O)(NCCOc1cccc2cccnc12)c1ccc(F)cc1 -234%
O=c1c2ccccc2oc2nc3n(c(=O)c12)CCCS3 -21.3%
O=C(Nc1ccc(S(=O)(=O)N2CCCC2)cc1Cl)C1=COCCO1 19.8%
Cc1cc(Cl)c(S(=O)(=O)NCCC(=O)O)cc1OCC(N)=O -23.5%
CCC(=O)OCc1c(C(F)(F)F)nn(C)c1Oc1cccc(C(F)(F)F)c1 34%
COc1ccc(CCn2c(-c3ccco3)nc3nc4ccccc4nc32)cc1OC 34.7%
CCOC(=O)c1[nH]c2ccccc2c1N=C(C)N(CC)CC -6.5%
CCn1c(Cc2ccccc2)nnc1SCc1nc2ccccc2c(=O)[nH]1 -61.8%
Cc1cc(C)n2nc(C(=O)Oc3ccc4c(c3)OCO4)nc2n1 -31.5%
O=C(Oc1ccc2c(c1)CCC2)N1CCOCC1 0.4%
Cc1ccc(N2C(=O)c3ccccc3C2(O)c2ncc[nH]2)cc1 (centres undefined) -0.7%
CCOc1cccc(-c2nnc3sc(COc4ccc(OC)cc4)nn23)c1 20.9%
CCc1ccccc1NC(=O)CSc1nnc([C@@H](NC(=O)OC(C)(C)C)C(C)C)o1 20.3%
CCc1cc2c(=O)c(-c3ccon3)c(N)oc2cc1OC 0.5%
CC(C)C(NC(=O)c1ccc(Cl)cc1)C(=O)O (centres undefined) -5.3%
O=P(c1cccs1)(c1cccs1)c1cccs1 12.7%
CCCCNC(=O)C1CCCNC1=O (centres undefined) -10.4%
Cc1nc(NC(=O)C23CCC(C)(C(=O)O2)C3(C)C)sc1C (centres undefined) -3.9%
O=C(CN1CCN(S(=O)(=O)/C=C/c2ccccc2)CC1)NC(=O)NCc1ccco1 40.2%
CCOc1ccc(NC(=O)CCS(=O)(=O)c2ccc3c(c2)CCCN3C(=O)CC)cc1 -0.4%
O=C(NCCc1ccco1)c1nn(Cc2ccccc2)c(=O)c2ccccc12 7.4%
Cc1cc2ccccc2n1CCNC(=O)COc1ccc2ccccc2c1 33.5%
CCCCSc1[nH]c(=O)c(C(=O)OCC)cc1C#N 19.4%
Cn1c(SCC(=O)NC2CCCCC2)nnc1-c1cc2ccccc2o1 9.1%
ON=C1/C(=N\O)CC2(C/C1=N/O)OCCO2 -14.6%
Cc1cc(C)nc(N(C#N)CC(=O)Nc2ccccc2)n1 7.1%
CCC(C)(C)n1nnnc1C(c1ccccc1OC)N1CCSCC1 (centres undefined) 17%
COc1ccccc1N1CCN(C(=O)CSc2nnc(-c3ccoc3C)o2)CC1 25.8%
CCCC(=O)Nc1ccc(Cl)c(NC(=O)c2ccc(Br)o2)c1 16.1%
Cc1ccc(-c2ccc(=O)n(CC(=O)NCCCN3CCCCC3)n2)cc1 14%
Cc1nnc(NC(=O)CSc2nc(C3CCCCC3)nc3ccccc23)s1 20.1%
O=C(CS(=O)(=O)Cc1ccccc1)Nc1cccnc1 -3.4%
COc1ccc(S(=O)(=O)N2CCCC(C(=O)Nc3ccc(NC(=O)c4ccccn4)cc3)C2)cc1 (centres undefined) -18.5%
CSc1ccc(-c2c(C#N)c(N)nc3c2c(C)nn3-c2ccccc2)cc1 17.3%
CN(C)/C=C/C(=O)c1ccccc1F 14.6%
C/C(=C\C(=O)c1cccnc1)Nc1ccc(C)c(C)c1 12.9%
CC(C)CC[n+]1ccn(C2=C([O-])c3ccccc3C(=O)/C2=N\S(=O)(=O)c2ccccc2)c1 40.4%
CC1(C)CC(=O)C=C(NCCCNC2CCCCC2)C1 1%
CC1(N2CCOCC2)CC2(O)C(=[N+]1[O-])CCc1nonc12 (centres undefined) 31.8%
CCOc1ccc(Cn2c(SCCCCC#N)nc3c2c(=O)n(C)c(=O)n3C)cc1OCC 31.1%
C=CCc1cccc2cc(C(=O)N3CCN(C(=O)OCC)CC3)c(=O)oc12 -112%
O=[N+]([O-])c1ccc(N2CCN(S(=O)(=O)c3ccc4ccccc4c3)CC2)cc1NCc1ccco1 27.8%
O=C(NCc1ccccc1)C1C(=O)N(Cc2ccccc2)C(=O)C1C1(O)CCCC1 (centres undefined) 33.6%
CCOc1ccc(C(=O)NC2CCN(S(=O)(=O)CC)CC2)cc1 2.4%
Cc1ccc(S(=O)(=O)N(CC(=O)N/N=C/c2ccc(F)cc2)c2cccc3cccnc23)cc1 9.7%
Cn1c(C(=O)N2CCC(C(N)=O)CC2)cc2c(=O)n(C)c3ccccc3c21 -6.8%
COc1ccc(S(=O)(=O)NC2(C(F)(F)F)N=C3SCCN3C2=O)cc1 (centres undefined) -5.2%
FC(F)(F)c1cc(-c2ccco2)nc(N2CCOCC2)n1 -16.1%
Cc1ccccc1-n1nnc2c(=O)oc3ccccc3c21 5.8%
CCC(=O)c1ccc(OCC(O)CN2CC(C)OC(C)C2)cc1 (centres undefined) 18.3%
CCOC(=O)CSc1nnc(CNC(=O)Cc2ccccc2)n1-c1ccccc1OC 8.6%
Cc1ccc(SC(=O)COc2ccc(C)c(C)c2)cc1 13.5%
CCNC(=O)c1sccc1-n1cccc1 16.1%
COC(=O)c1cc(C(=O)CSc2nc(C)cc(C)n2)ccc1O 6%
CCNc1nc(NCC)nc(N(C)n2cnnc2)n1 15.7%
Cn1c(=O)cc(SCC(=O)N2CCN(C(=O)c3ccco3)CC2)c2ccccc21 -14%
COc1cccc(NC(=O)c2ccccc2SC)c1 -4.1%
